Test results taken from the supplement of paper PMC6555819.

Tests used:
Test in all cases: PBM binding z-score (relative to random genomic background probes); higher = stronger binding; sequences stand for … in GC…GCGATTGACAGCGTAGAATGAAGG
[1] = test system: PPARg:RXRa DBDmut IVT, anti-RXR (DBD mutation: RXRa K156A/R161A, NR concentration 270 nM, RXRa partner concentration 90 nM)
Outline: (§1)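 Binding z-scores take random background probes as their reference. They come from custom Agilent 4×180K protein-binding microarrays incubated 1 h with ligand-free nuclear receptor dimers, with antibodies against each partner (one per run) detecting binding. Scanned fluorescence was regression-normalized.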

[2] = test system: PPARg:RXRa IVT, anti-PPARg (NR concentration 270 nM, RXRa partner concentration 90 nM)
Outline: as §1

[3] = test system: PPARg DBDmut:RXRa IVT, anti-PPARg (DBD mutation: PPARg1 K132A/R137A, NR concentration 270 nM, RXRa partner concentration 90 nM)
Outline: as §1

[4] = test system: PPARg DBDmut IVT, anti-PPARg (DBD mutation: PPARg1 K132A/R137A, NR concentration 270 nM)
Outline: as §1

[5] = test system: PPARg homodimer (NR concentration 180 nM)
Outline: as §1

[6] = test system: PXR:RXRa (NR concentration 270 nM, RXRa partner concentration 90 nM)
Outline: as §1

[7] = test system: PXR homodimer (NR concentration 270 nM)
Outline: as §1

[8] = test system: RARa:RXR (NR concentration 270 nM, RXRa partner concentration 90 nM)
Outline: as §1

[9] = test system: RARa homodimer (NR concentration 270 nM)
Outline: as §1

[10] = test system: RARb:RXRa (NR concentration 270 nM, RXRa partner concentration 90 nM)
Outline: as §1

| Sequence | PBM binding z-score [1] | PBM binding z-score [2] | PBM binding z-score [3] | PBM binding z-score [4] | PBM binding z-score [5] | PBM binding z-score [6] | PBM binding z-score [7] | PBM binding z-score [8] | PBM binding z-score [9] | PBM binding z-score [10] |
| --- | --- | --- | --- | --- | --- | --- | --- | --- | --- | --- |
| TTACCAAGGTGCAGGTCGTTGATCCCTCTGTAGA | -0.00827 | 0.492 | -0.281 | -1.32 | -0.014 | 0.4 | 0.135 | 0.7 | -0.516 | 0.624 |
| CGTCCAAGGTCAATGCTAGGTGAGTGAAAGCATT | 3.33 | 3.79 | 0.0432 | -0.14 | 1.77 | 3.31 | 0.668 | 3.57 | 0.59 | 4.9 |
| CGAACTAGGTCAGACCAGGACAGTGAAGGATGAT | 7.38 | 7.63 | 1.83 | 0.713 | 0.868 | 1.61 | -0.171 | 1.37 | -0.466 | 3.2 |
| CCTTACGGTTCACGAGGTTATAGCACGACGAGCG | 0.19 | 0.535 | 0.19 | 0.414 | 1.45 | 3.2 | 1.29 | 3.8 | 1.36 | 1.99 |
| CGTCCAAGGTCATAGGAGGTCAGTGAAGACAGAT | 3.11 | 4.48 | 0.77 | -0.116 | 3.31 | 6.64 | 4.38 | 5.77 | 1.77 | 5.4 |
| TCATATAGGTAAACAGATGAAAGTCCGTAAGTTA | 3.98 | 2.76 | 1.5 | 0.808 | 0.603 | 0.869 | 0.583 | 0.622 | 1.28 | 0.483 |
| TCTTGTAGATCATTAGAGGTTAAGAAAGTGCGCT | 1.84 | 1.01 | 0.756 | 0.793 | 0.628 | 3.16 | 0.436 | 1.89 | 0.575 | 1.01 |
| AGAATGAGGTTATTAAGGTCAGGGAATTGCGGTC | 4.18 | 4.42 | 1.61 | 0.235 | 2.65 | 5.11 | 11.1 | 4.38 | 1.85 | 3.79 |
| TATTGTAGATCAATAGAGGTTAAGAAAGTGCGCT | 0.44 | 1.78 | 1.72 | 1.55 | 0.993 | 3.04 | 0.513 | 1.71 | 1.1 | 0.903 |
| AATACAGTGTCATCGTAGGCCAGAGTACGCACAG | 0.125 | 1.2 | 1.33 | -0.183 | -0.106 | 0.441 | -0.156 | 0.969 | 0.337 | 1.21 |
| ATCTCTAGGTAACAAAGTTCAGTGAATGCCGAAC | 3.03 | 3.03 | 1.17 | 0.837 | 1.24 | 2.36 | 2.09 | 1.61 | 0.834 | 2.4 |
| CCTACTTGGCCATCAGGTCATTGATATCAACGTT | 1.33 | 1.93 | 0.603 | 0.617 | 1.82 | 1.95 | 1.62 | 2.17 | 1.76 | 2.19 |
